Screens: PubChem BioAssay, several laboratories
ERa SRC1 inh = ERα–SRC-1 coactivator interaction inhibitors, primary screen, biochemical, TR-FRET, ERα LBD, estradiol-bound. Estrogen receptor (Homo sapiens), P03372. TR-FRET ER-alpha LBD / SRC-1 peptide. inhibition, % at 25.6 µM. actives 1.7% (n = 86,000). AID 629, 2007; in the data active = inhibition above about 50%;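 also: 0% = receptor plus peptide control and 100% = peptide only without receptor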
Target sequence (P03372 whole entry, looked up, the tested form may be a part): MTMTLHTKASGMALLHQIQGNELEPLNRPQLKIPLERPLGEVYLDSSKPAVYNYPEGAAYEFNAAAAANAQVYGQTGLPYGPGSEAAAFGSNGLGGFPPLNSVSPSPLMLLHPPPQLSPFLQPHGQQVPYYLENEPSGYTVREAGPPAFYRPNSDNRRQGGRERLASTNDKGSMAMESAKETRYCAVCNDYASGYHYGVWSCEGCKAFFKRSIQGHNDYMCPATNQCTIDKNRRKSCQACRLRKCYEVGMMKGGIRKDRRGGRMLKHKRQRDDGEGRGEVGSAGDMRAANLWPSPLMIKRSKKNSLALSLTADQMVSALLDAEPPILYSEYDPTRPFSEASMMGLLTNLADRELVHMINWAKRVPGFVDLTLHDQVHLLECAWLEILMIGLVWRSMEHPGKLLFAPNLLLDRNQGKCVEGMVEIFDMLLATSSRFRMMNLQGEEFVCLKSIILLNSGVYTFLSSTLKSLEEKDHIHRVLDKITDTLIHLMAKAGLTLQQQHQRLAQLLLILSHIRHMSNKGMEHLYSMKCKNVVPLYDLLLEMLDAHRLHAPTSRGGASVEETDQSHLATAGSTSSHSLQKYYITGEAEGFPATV
Smad3 inh = Smad3/FoxH1 peptide binding inhibitors, primary screen, biochemical, TR-FRET | Mothers against decapentaplegic homolog 3 (Homo sapiens), P84022 | TR-FRET Smad3/Dy647-FoxH1 peptide binding, europium anti-His | inhibition, % at 25 µM | actives 0.29% (n = 88,000) | AID 630, 2007;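 active = compounds that reduce the energy-transfer binding signal between the protein and its labelled peptide by more than half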;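 also: 0% = Smad3 plus labelled peptide maximal FRET and 100% = peptide-only background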
ERa SRC1 pot = enhancers of ERα–SRC-1 coactivator binding, primary screen, biochemical, TR-FRET, ERα LBD, low estradiol; Estrogen receptor (Homo sapiens), P03372; TR-FRET ERalpha-LBD/SRC-Cy5 coactivator binding, 2 h; 100 = basal binding, no effect; coactivator binding (% of control), % at 25.6 µM; actives 1.3% (n = 86,000); AID 639, 2007; in the data active = activity above about 200%;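 also: binding measured in presence of low estradiol as agonist stimulus; 0% = peptide alone without receptor and 100% = receptor with peptide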
ERb coact inh = inhibitors of ERβ-SRC1 coactivator interaction, primary screen, biochemical, TR-FRET, ERβ LBD, SRC-1 peptide; TR-FRET ER-beta LBD / SRC1-Cy5 peptide binding; receptor agonist-loaded with 1 µM estradiol; Estrogen receptor beta (Homo sapiens), Q92731; inhibition, % at 25.6 µM; actives 1.3% (n = 86,000);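 active = compounds whose percent inhibition of the receptor-coactivator binding signal exceeds about 50% in the single-dose screen, limit read from the data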;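 also: 0% = receptor plus peptide wells without compound and 100% = peptide-only wells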
PLK1 kinase inh = human PLK1 kinase inhibitors, primary screen, biochemical, TR-FRET | inhibition, % at 10 µM | actives 0.53% (n = 97,000) | recombinant PLK1 kinase, TR-FRET peptide phosphorylation;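 active = inhibition of 50% or more in the single-concentration screen; inactive = inhibition below 50%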;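 also: 0% = DMSO max control and 100% = H-89 dihydrochloride min control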
PLK1 PBD inh = Plk1 polo box domain binding inhibitors, primary screen, biochemical, fluorescence polarization. Serine/threonine-protein kinase PLK1 (Homo sapiens), P53350. Plk1 PBD phosphopeptide binding. inhibition, %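 (tested at about 20 µM)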. actives 0.13% (n = 97,000). AID 693, 2007; in the data active = inhibition above about 34%, passing the limit was not always enough
* hit, by the source's call; [ ] = remark or other dose. The list is not random: actives were taken first. Their share in the collection is about 3.3%.

Cc1c2cnccc2c(C)c2c1c1ccccc1n2CCOC(=O)c1ccccc1 was read as Smad3 inh -7.
Screening Cc1cc(C)cc(OCc2nc3ncc(Br)cc3[nH]2)c1 returned ERa SRC1 inh 57*, Smad3 inh 2, ERa SRC1 pot 333*[fluorescence artefact?], ERb coact inh 42, PLK1 kinase inh -21 and PLK1 PBD inh 6.
For C[C@H](C(=O)c1ccccc1)[C@@H](c1ccccc1)N1CCOCC1 the results were Smad3 inh 11.
For C[C@]12CC[C@@H]3c4ccc(O)cc4CC[C@H]3[C@@H]1CC[C@@H]2OC(=O)CCC(=O)O the results were ERa SRC1 inh 9, Smad3 inh -3, ERa SRC1 pot 107 and ERb coact inh 4.
For CCOC(=O)c1c(C)[nH]c(C(=O)CSc2nnnn2-c2ccccc2)c1C the results were ERa SRC1 inh 58*[fluorescence artefact?], Smad3 inh -8, ERa SRC1 pot 205*[fluorescence artefact?] and ERb coact inh 58*[fluorescence artefact?].
Screening O=C(NCc1ccco1)c1cc2ccc(O)cc2oc1=O returned ERa SRC1 inh 64*, Smad3 inh 10, ERa SRC1 pot 91, ERb coact inh 72*, PLK1 kinase inh -19 and PLK1 PBD inh 7.
`NS(=O)(=O)c1ccc(CCNC2CC(=O)N(Cc3ccccc3)C2=O)cc1` (stereo not given) gave ERa SRC1 inh 7, Smad3 inh 13, ERa SRC1 pot 106, ERb coact inh 1, PLK1 kinase inh -11 and PLK1 PBD inh -1.
Screening CSc1nc2nccc(-c3ccc(-c4ccccc4)cc3)n2n1 returned ERa SRC1 inh 40, Smad3 inh 14, ERa SRC1 pot 220*, ERb coact inh 13, PLK1 kinase inh 6 and PLK1 PBD inh 2.
For O=C(Cn1cc2c(n1)CCCCC2)Nc1c(F)c(F)cc(F)c1F the results were PLK1 kinase inh -8 and PLK1 PBD inh -5.
`CCOC(=O)COc1c(OC)cc(Cl)cc1C1NC(=O)NC(C)=C1C(C)=O` (stereo not given) gave ERa SRC1 inh 57*[fluorescence artefact?], Smad3 inh -4, ERa SRC1 pot 88, ERb coact inh 60*[fluorescence artefact?], PLK1 kinase inh -8 and PLK1 PBD inh -20.
`Cc1cc(NC(=O)CSc2nc3c(c(=O)n2CCc2ccccc2)SC(C)C3)no1` (stereo not given) gave ERa SRC1 inh 79*, Smad3 inh -17, ERa SRC1 pot 105 and ERb coact inh 10.
Screening Cc1ccc(C)c(NC(=S)NC(NC(=O)Cc2cccc3ccccc23)C(Cl)(Cl)Cl)c1 (stereo not given) returned ERa SRC1 inh 68*[fluorescence artefact?], Smad3 inh -17, ERa SRC1 pot 59, ERb coact inh 69*, PLK1 kinase inh -9 and PLK1 PBD inh 4.
For Cc1ccc([N+](=O)[O-])cc1NC(=O)c1ccc(-c2ccccc2)cc1 the results were PLK1 kinase inh -17 and PLK1 PBD inh 30.
Cc1cc([N+](=O)[O-])cc2ncccc12 was read as PLK1 kinase inh -1 and PLK1 PBD inh 2.
Screening CCc1ccc(CCC(=O)O)nc1 returned Smad3 inh -8.
Screening O=C(CSc1ncnc2c1oc1ccccc12)Nc1cccc(F)c1 returned ERa SRC1 inh 42, Smad3 inh 9, ERa SRC1 pot 370*[fluorescence artefact?], ERb coact inh 50*[fluorescence artefact?], PLK1 kinase inh inactive and PLK1 PBD inh 13.
Screening O=C1c2ccsc2SCCN1Cc1cccc(Cl)c1 returned ERa SRC1 inh 1, Smad3 inh 8, ERa SRC1 pot 100, ERb coact inh -1, PLK1 kinase inh -7 and PLK1 PBD inh 9.
For Cc1c2cccc(Sc3ccccc3)c2c2c3c(cccc13)[S+](c1ccccc1)C2 (stereo not given) the results were Smad3 inh 7.
